Compounds with a hit are over-represented: about 3% of the library has one in this group of screens.
CF NFkB inh – inhibitors of PAF-induced NF-kB signaling, primary screen, cell-based, GFP fluorescence, uHTS; KKLEB NF-kB-GFP reporter, GFP fluorescence overnight; inhibition, % at 5 µM; hit rate 0.86% among 360,000;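 active = at least 50% inhibition at 5 µM, scaled per plate between neutral and stimulator controls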;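 also: PAF is a Pseudomonas aeruginosa culture filtrate used as stimulus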
Peg3 promoter – Peg3 promoter-driven luciferase inhibitors, primary screen, cell-based, HeLa, luciferase luminescence; HeLa PEG-Prom luciferase reporter, overnight; inhibition, % at 20 µM; hit rate 1.7% among 360,000; AID 588405, 2011;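 active = inhibition of at least 50% at 20 µM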
MITF TRPM1 inh – inhibitors of MITF-dependent TRPM1 promoter reporter, primary screen, cell-based, SK-MEL-5, single point, luciferase | SK-MEL-5 TRPM1 promoter luciferase, 24 h | inhibition, % at 12.5 µM | hit rate 0.83% among 330,000 | AID 488899, 2010;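 active = mean inhibition across replicates of 60% or more, whatever share of single replicates reaches that level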
ABHD5 PLIN5 PPI – ABHD5-PLIN5 interaction inhibitors, primary screen, cell lysate, split luciferase complementation, luminescence. Perilipin-5 (Homo sapiens) + 1-acylglycerol-3-phosphate O-acyltransferase ABHD5 (Homo …. Split G. princeps luciferase complementation, 4 h. inhibition, % at 4 µM. hit rate 0.78% among 360,000. AID 602281, 2012;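 active = inhibition above the mean inhibition across every tested compound plus 3 SD, cut at about 22% in these data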
HIF-2a block – HIF-2a reporter inhibitors, primary screen, luminescence, 786-0 RCC cells; hit rate 0.72% among 360,000; 786-0 RCC cells HIF-2a reporter, luciferase luminescence, overnight; inhibition, % at 18.8 µM; AID 624352, 2012;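 active = inhibition of the luminescence signal of 40% or more relative to plate controls, in a single-dose primary screen at 18.75 µM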
KKLEB tox – cytotoxicity in KKLEB CF airway cells, primary screen, cytotoxicity control for CF NF-kB inhibitor project, cell-based, uHTS, fluorescence assay plates; KKLEB CF airway cells viability, ATPlite luminescence, overnight; active compounds read low; cells stimulated with P. aeruginosa culture filtrate; activity change (cytotoxicity), % at 5 µM; hit rate 0.36% among 360,000;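 active = corrected activity change at or below -50% at 5 µM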
Mdm2-MdmX confirm – retested Mdm2-MdmX interaction blockers, confirmation, cell-based, luminescence, single concentration, set 2; inhibition, % at 8 µM; shares compounds with HIF-2a block; hit rate 99% among 740; SaOS-2 split-luciferase Mdm2/MdmX complementation; AID 504601, 2011;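 active = mean inhibition of the luminescence signal across two replicates at or above 26 percent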
Target sequence (O15151 whole entry, looked up): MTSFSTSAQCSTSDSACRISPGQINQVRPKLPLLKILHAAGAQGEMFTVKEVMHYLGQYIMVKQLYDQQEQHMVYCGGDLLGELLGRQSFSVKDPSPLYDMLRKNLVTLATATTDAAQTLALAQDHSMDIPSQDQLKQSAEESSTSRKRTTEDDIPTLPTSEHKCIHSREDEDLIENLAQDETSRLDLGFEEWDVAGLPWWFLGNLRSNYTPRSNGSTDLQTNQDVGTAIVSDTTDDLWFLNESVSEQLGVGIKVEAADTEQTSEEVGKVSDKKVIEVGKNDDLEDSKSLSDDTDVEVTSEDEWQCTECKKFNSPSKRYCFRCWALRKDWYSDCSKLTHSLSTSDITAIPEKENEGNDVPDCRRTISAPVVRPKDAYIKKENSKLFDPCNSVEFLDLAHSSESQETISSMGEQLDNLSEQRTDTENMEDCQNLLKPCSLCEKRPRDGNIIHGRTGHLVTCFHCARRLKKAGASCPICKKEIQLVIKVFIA
Target sequence (Q00987 whole entry, looked up): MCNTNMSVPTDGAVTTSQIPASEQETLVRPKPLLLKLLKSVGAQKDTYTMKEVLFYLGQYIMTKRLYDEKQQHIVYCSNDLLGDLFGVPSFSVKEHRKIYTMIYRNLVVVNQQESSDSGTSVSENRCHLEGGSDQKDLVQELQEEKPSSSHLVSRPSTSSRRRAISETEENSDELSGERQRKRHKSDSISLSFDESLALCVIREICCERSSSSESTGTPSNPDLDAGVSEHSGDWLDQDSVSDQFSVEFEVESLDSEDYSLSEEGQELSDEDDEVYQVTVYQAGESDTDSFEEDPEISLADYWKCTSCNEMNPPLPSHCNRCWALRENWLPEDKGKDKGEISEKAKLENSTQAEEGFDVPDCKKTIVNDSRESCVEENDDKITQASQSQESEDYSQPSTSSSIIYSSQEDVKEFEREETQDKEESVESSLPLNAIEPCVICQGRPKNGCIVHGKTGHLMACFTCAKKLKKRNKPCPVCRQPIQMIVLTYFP
HIF-2a conf – HIF-2a reporter inhibitor retest, confirmation, luminescence, 786-0 RCC cells. AID 651580, 2012. HIF-2a luciferase reporter luminescence, overnight. hit rate 56% among 1,800. inhibition, % at 18.8 µM. shares compounds with HIF-2a block;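 active = mean inhibition across four replicates of at least 40 percent at the single tested concentration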
HIF-1a counter – HIF-1a luciferase reporter signal reduction – MiaPaCa-2 cells, single concentration, counter-screen for HIF-2a inhibitor project, confirmation | shares compounds with HIF-2a block | AID 651589, 2012 | hit rate 72% among 1,800 | inhibition, % at 18.8 µM | MiaPaCa-2 HIF-1a luciferase reporter, desferoxamine, overnight;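 active = mean inhibition of the reporter signal across four replicates at the single tested dose of 50% or more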
A number is an active result; – = inactive; · = not tested or not shown.

SMILES | CF NFkB inh | Peg3 promoter | MITF TRPM1 inh | ABHD5 PLIN5 PPI | HIF-2a block | KKLEB tox | HIF-2a conf | HIF-1a counter | others
CC(=O)NCCc1c[nH]c2ccc(OCC(O)CNC(C)(C)C)cc12 (stereo not given) | – | – | – | – | – | – | · | ·
CCc1cccc2sc(N(CCCN3CCOCC3)C(=O)CS(=O)(=O)c3ccccc3)nc12 | – | – | – | – | – | – | · | ·
Cn1c(=O)c2[nH]c(COc3ccc(C(C)(C)C)cc3)nc2n(C)c1=O | – | – | – | – | – | – | · | ·
CCOC(=O)C(CCCOc1ccc(C(C)CC)cc1)C(=O)OCC (stereo not given) | – | – | – | – | 70 | – | 73 | 69
COc1ccc(CS(=O)(=O)/C(Cl)=C(/Cl)C(=O)Nc2ccc(OC)nc2)cc1 | 88.5 | 103.6 | 94.0 | 41.0 | 93.4 | -85.5 | · | · | Mdm2-MdmX confirm=103.5
CCCc1nc([N+](=O)[O-])c(S(=O)(=O)c2ccccc2)n1CC(C)C | 55.0 | – | – | – | 44.7 | – | – | –
Nc1ccccc1C#CC(=O)c1ccccc1 | 89 | 104 | 93 | – | 89 | -85 | 57 | 105 | Mdm2-MdmX confirm=103
CCc1nc(SCC(=O)N2c3ccccc3CC2C)c2c(C)c(C)sc2n1 (stereo not given) | – | – | – | – | – | – | · | · | Mdm2-MdmX confirm=101.5
O=S1(=O)C=C(Sc2nc3cc(Cl)ccc3o2)c2ccccc21 | 88 | 102 | 68 | – | – | -100 | · | · | Mdm2-MdmX confirm=103
CCSc1nc(N)nc2c1ncn2C1OC(CO)C(O)C1O (stereo not given) | – | – | – | – | – | – | · | ·
COc1cccc(NC(=S)N(CCN(C)C)C(C)c2ccncc2)c1 (stereo not given) | – | – | – | – | – | – | · | ·
COc1ccc(CNC(=O)COC(=O)CCCOc2ccc(Cl)cc2Cl)cc1 | – | – | – | – | 43 | – | – | –
Cc1nnc(SC(=O)N2c3ccccc3Sc3ccccc32)s1 | 68.8 | 98.5 | 76.4 | – | – | -58.3 | · | · | Mdm2-MdmX confirm=103.2
COc1ccc(C[C@H](N)C(=O)N[C@H]2[C@@H](O)[C@H](n3cnc4c(N(C)C)ncnc43)O[C@@H]2CO)cc1 | – | 102.3 | 108.6 | – | 94.9 | – | 94.9 | 105.1 | Mdm2-MdmX confirm=103.0
Cc1ccccc1N=C1C(=O)Nc2ccccc21 | – | – | – | – | – | – | · | ·
COc1cc2c(C(=O)N3CCN(C)CC3)c(C)n(-c3ccccc3)c2cc1Br | – | – | – | – | – | – | · | ·
Cc1ccc(C)c(Cn2nnc3c(=O)[nH]c(C(=O)NCc4ccco4)nc32)c1 | – | – | – | – | – | – | · | ·
O=C(Cn1ncc(N2CCOCC2)c(Cl)c1=O)c1ccc(Cl)cc1 | – | – | – | – | – | – | · | ·
Cn1c(SCC(=O)N2c3ccccc3Sc3ccccc32)nc2ccccc21 | – | – | – | – | – | – | · | ·
CCN(c1ccc(OC)cc1)S(=O)(=O)c1csc(C(=O)N2CCCC2)c1 | – | – | – | – | – | – | · | ·
COc1ccc(C(=O)Cn2c(C(=O)/C=C/c3ccccc3)nc3ccccc32)cc1 | – | – | – | – | 40 | – | – | 102
CCSC1(SCC)N=C(N)C2(C#N)C(c3ccccc3)NC3=C(CCC3)C12C#N (stereo not given) | – | – | – | – | – | – | · | ·
Cc1ccc(NC(=O)c2nc[nH]c2C(=O)NCCN(CCNC(=O)c2[nH]cnc2C(=O)Nc2ccc(C)cc2)CCNC(=O)c2[nH]cnc2C(=O)Nc2ccc(C)cc2)cc1 | – | – | – | – | – | – | · | ·
Cc1ccc(C(=O)Nc2ccc3c(c2)OCCO3)c(Cl)c1 | – | – | – | – | – | – | · | ·
Cn1c(/C=C/c2ccc(Cl)cc2Cl)c([N+](=O)[O-])c(=O)n(C)c1=O | – | 103 | · | – | 69 | – | 41 | 106
SMILES | CF NFkB inh | Peg3 promoter | MITF TRPM1 inh | ABHD5 PLIN5 PPI | HIF-2a block | KKLEB tox | HIF-2a conf | HIF-1a counter | others
C/C(=N\NC(=O)c1nnn(-c2nonc2N)c1-c1ccc2c(c1)OCO2)c1ccc(C)cc1 | – | – | – | – | – | – | · | ·
Cn1c(N)c(C(C[N+](=O)[O-])c2ccccc2Cl)c(=O)n(C)c1=O (stereo not given) | – | – | – | – | – | – | · | ·
CC(C)NCC(O)Cn1c2c(c3ccccc31)CCc1c-2cnn1-c1ccccc1 (stereo not given) | – | 104 | 85 | – | 41 | – | – | 105
O=C(Nc1cc(C(F)(F)F)cc(C(F)(F)F)c1)Nc1cnn(-c2ccc([N+](=O)[O-])cc2)c1C(F)(F)F | 77 | 96 | 70 | – | 57 | -69 | – | 106 | Mdm2-MdmX confirm=103
O=[N+]([O-])c1ccc(Sc2cccc3cccnc23)c([N+](=O)[O-])c1 | – | 97 | 76 | – | – | – | · | · | Mdm2-MdmX confirm=83
O=C(O)c1ccc(N/N=C/c2ccncc2)cc1 | – | – | – | – | – | – | · | ·
COc1cc(OC)c(C(=O)C=Cc2ccc(OC)c(OC)c2)c(OC)c1 | – | – | – | – | – | – | · | ·
COc1cccc(C(=O)N2CCC[C@H]2C(=O)N2CCC[C@H]2C(=O)N(C)Cc2ccccc2)c1 | · | · | · | – | – | · | · | ·
Cc1ccc(NC(=O)/C=C/c2ccc([N+](=O)[O-])s2)c(C)c1 | – | 89.2 | 109.2 | – | 78.7 | – | – | 99.7
O=C(NCCc1ccccc1)C(c1cccs1)N(C(=O)CCl)c1ccc(Cl)cc1 (stereo not given) | 105.0 | 108.7 | 85.9 | – | 91.8 | -89.0 | 97.4 | 107.7 | Mdm2-MdmX confirm=103.2
CCOC(=O)C1CCN(Cc2cc(=O)oc3c(C)c(C)ccc23)CC1 | – | – | – | – | 57 | – | 78 | –
COc1ccc(-c2cnc3c(NC(C)=O)cc(-c4ccc(C(=O)N5CCOCC5)cc4)cn23)cc1OC | – | – | · | – | 41.4 | – | – | –
